Source: PubChem BioAssay (Tox21)
Values joined by “and” are separate entries in the source; they are usually repeats but may differ in a detail not shown here. Identical values can stand only once. Inconclusive results are not listed. Active and inactive are the calls of the source. Unless noted, calls follow the shape of the dose curve; as a rule, active = well fitted curve in the direction sought with a large enough effect in the repeat runs; inconclusive = weak or mixed curves; inactive = no such curve, though single readings can be large; an effect the other way counts as inactive or inconclusive.

Legend:
[1] = qHTS assay to identify small molecule agonists of the vitamin D receptor (VDR) signaling pathway - cell viability counter screen (AID 743224); also: nearly all actives have a fitted effect of over 50% in size; also: potency is read from the fitted curve at half-maximal effect
Method in brief: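 VDR-bla cells were preincubated 4 h at 37C/5% CO2, then exposed to compounds for 16 h. After the 2 h room-temperature bla FRET read, CellTiter-Glo was added to the same wells and luminescence read after 30 min.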

[2] = qHTS assay to identify small molecule antagonists of the vitamin D receptor (VDR) signaling pathway - cell viability counter screen (AID 743225); also: nearly all actives have a fitted effect of over 50% in size; also: potency is read from the fitted curve at half-maximal effect
Method in brief: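 Cytotoxicity toward the VDR-bla HEK 293T line was scored by ATP-based CellTiter-Glo luminescence, read in the wells already used for the beta-lactamase readout after 16 h compound treatment under 3 nM 1-alpha,25-dihydroxyvitamin D3 stimulation.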

[3] = qHTS assay to identify small molecule agonists of the NFkB signaling pathway (AID 1159509; active = well fitted curve in the direction sought with a large enough effect in the signal ratio in the repeat runs, not every such curve was filed as active; the % refers to the signal ratio; also: series mostly up to about 61 µM)
Method in brief: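 NFkB-bla ME-180 cells carry a beta-lactamase reporter under an NF-kB response element. They were plated overnight, then exposed to compounds for 5 h at 37 C. Read-out is LiveBLAzer FRET after 1.5 hr at room temperature (405 nm excitation; 460/530 nm emission).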

[4] = qHTS assay to identify small molecule agonists of the endoplasmic reticulum stress response signaling pathway (AID 1159516; active = well fitted activation curve with a large enough effect in the signal ratio in the repeat runs, not every such curve was filed as active; the % refers to the signal ratio)
Method in brief: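 CellSensor ESRE-bla HeLa cells, carrying a beta-lactamase reporter driven by the ER stress response element, were plated overnight and exposed to compounds for 5 hr at 37 C. Reporter activity was read as FRET substrate fluorescence after 2 hr at room temperature.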

[5] = qHTS assay to identify small molecule agonists of the endoplasmic reticulum stress response signaling pathway - cell viability counter screen (AID 1159517; calls by dose curve; also: series mostly up to about 61 µM; nearly all actives have a fitted effect of over 50% in size)
Method in brief: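 CellTiter-Glo was added to wells already read for beta-lactamase FRET, and luminescence was recorded 30 min later. Cells: ESRE-bla HeLa, 1,500 per well, compound exposure 5 hr at 37 C.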

[6] = molecular target: Nuclear receptor ROR-gamma (Homo sapiens) (UniProt P51449); test: qHTS assay to identify small molecule antagonists of the retinoid-related orphan receptor gamma (ROR-gamma) signaling pathway (AID 1159521; also: nearly all actives have a fitted effect of over 50% in size; also: potency is read from the fitted curve at half-maximal effect)
Method in brief: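 Readout: ONE-Glo luciferase luminescence, 30 min at room temperature. System: Tet-on RORγ CHO, RORE-LUC. Sequence: compound 2 h, doxycycline 1 uM final, 16 h at 37 C.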

[7] = qHTS assay to identify small molecule agonists of the AP-1 signaling pathway - cell viability counter screen (AID 1159525; calls by dose curve; also: nearly all actives have a fitted effect of over 55% in size)
Method in brief: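 ME-180 AP-1-bla, 2500 cells/well, Opti-MEM + 0.5% dialyzed FBS; overnight 37 °C; cpd 15-pt titration, 5 h 37 °C; CellTiter-Glo 30 min RT; luminescence read; normalised to TOAB and DMSO controls.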

[8] = qHTS assay to identify small molecule agonists of the AP-1 signaling pathway (AID 1159526; calls by dose curve)
[9] = qHTS assay to identify small molecule agonists of the RXR signaling pathway - cell viability counter screen (AID 1159529)
Method in brief: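 Tox21 10K compounds were tested for cytotoxicity against GeneBLAzer RXR-alpha HEK 293T cells grown in 2% charcoal-stripped FBS. Exposure lasted 16 hr at 37 C, 5% CO2; viability read by CellTiter-Glo luminescence.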

[10] = qHTS assay to identify small molecule antagonists of the retinoid acid receptor (RAR) signaling pathway - cell viability counter screen (AID 1159551); also: nearly all actives have a fitted effect of over 35% in size
Method in brief: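 C3RL4 cells were seeded overnight at 37 C, then treated with compounds plus 1 uM (final) retinol for 6 h at 37 C. Viability was read as ATP by CellTiter-Glo luminescence after 30 min at room temperature.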

[11] = qHTS assay to identify small molecule antagonists of the retinoic acid receptor (RAR) signaling pathway (AID 1159552; also: nearly all actives have a fitted effect of over 50% in size; also: potency is read from the fitted curve at half-maximal effect)
Method in brief: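 Overnight-plated C3RL4 reporter cells get compound, then retinol to 1 uM final; plates sit 6 hr at 37 C, 5% CO2. A luciferase reagent is added and light output recorded after 30 min at room temperature.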

[12] = qHTS assay to identify small molecule agonists of the retinoic acid receptor (RAR) signaling pathway (AID 1159553); also: potency is read from the fitted curve at half-maximal effect
Method in brief: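 C3RL4 cells carrying a RARE luciferase reporter were plated overnight at 37 C, then exposed to compounds in DMSO for 6 hr at 37 C and 5% CO2. Luminescence was read 30 min after luciferase reagent addition at room temperature.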

[13] = qHTS assay to identify small molecule agonists of the NFkB signaling pathway - cell viability counter screen (AID 1159515; calls by dose curve; also: nearly all actives have a fitted effect of over 55% in size; also: potency is read from the fitted curve at half-maximal effect)
Method in brief: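 NFkB-bla ME-180 cells, 2,000/well, were plated overnight at 37 C, 5% CO2, then exposed to compounds in DMSO for 5 hr. After the bla FRET read, CellTiter-Glo was added to the same wells; luminescence was read after 30 min at room temperature.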

[14] = molecular target: Retinoic acid receptor RXR-alpha (Homo sapiens) (UniProt P19793); test: qHTS assay to identify small molecule agonists of the RXR signaling pathway (AID 1159527; calls by dose curve; also: nearly all actives have a fitted effect of over 35% in size)
Chain of Retinoic acid receptor RXR-alpha (Homo sapiens) (P19793 whole entry, looked up): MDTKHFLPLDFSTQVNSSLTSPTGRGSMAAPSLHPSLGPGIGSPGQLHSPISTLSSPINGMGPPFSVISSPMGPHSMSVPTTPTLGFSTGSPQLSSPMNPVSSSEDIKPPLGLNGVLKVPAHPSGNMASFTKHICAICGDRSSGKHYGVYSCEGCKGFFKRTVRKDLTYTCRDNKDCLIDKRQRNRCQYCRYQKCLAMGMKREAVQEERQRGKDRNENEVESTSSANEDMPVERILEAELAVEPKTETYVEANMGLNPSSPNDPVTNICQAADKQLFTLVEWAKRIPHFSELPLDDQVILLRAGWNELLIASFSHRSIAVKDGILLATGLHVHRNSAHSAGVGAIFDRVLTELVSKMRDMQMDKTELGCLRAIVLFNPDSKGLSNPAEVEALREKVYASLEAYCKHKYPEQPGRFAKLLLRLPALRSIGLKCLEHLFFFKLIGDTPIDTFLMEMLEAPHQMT
Method in brief: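 Reporter activation is measured as beta-lactamase activity via FRET substrate cleavage (emission 460/530 nm) in HEK 293T cells expressing an RXR-alpha-driven bla construct, following 16 hr compound exposure at 37 C.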

[15] = qHTS assay to identify small molecule antagonists of the retinoid-related orphan receptor gamma (ROR-gamma) signaling pathway - cell viability counter screen (AID 1159520); also: nearly all actives have a fitted effect of over 50% in size
Method in brief: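 Tet-on ROR gamma CHO cells (1,000/well) were plated 4 hr, given compounds in DMSO for 2 hr at 37 C, then induced with 1 uM final doxycycline for 16 hr. Viability was read as ATP by CellTiter-Glo luminescence after 30 min.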

[16] = qHTS assay to identify small molecule antagonists of the estrogen related receptor (ERR) signaling pathway - cell viability counter screen (AID 1224818);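 also: series mostly up to about 46 µM; viability measured after 17.5 h of compound exposure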
Method in brief: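 ERR reporter cells plated 6 h at 37 C/5% CO2, then compounds in DMSO pin-transferred and incubated 17.5 h at 37 C. Viability read as CellTiter-Fluor fluorescence after 30 min at 37 C.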

[17] = qHTS assay to identify small molecule antagonists of the estrogen related receptor (ERR) signaling pathway (AID 1224819)
Method in brief: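 ERR reporter cells were plated at 2,000 cells/well and left 6 h at 37 C/5% CO2 before pin-tool transfer of compounds in DMSO. After 18 h at 37 C, One-Glo was added and luminescence was read 30 min later at room temperature.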

[18] = qHTS assay to identify small molecule agonists of the estrogen related receptor (ERR) signaling pathway (AID 1224820)
Method in brief: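 ERR reporter cell line (from NTP), 2,000 cells/well, incubated 6 h before compound addition, then 18 h at 37 C. Luminescence measured 30 min after One-Glo reagent at room temperature.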

[19] = test system: estrogen-related receptor alpha (ERRalpha) with PGC-1alpha coactivator, human; test: qHTS assay to identify small molecule antagonists of the estrogen related receptor signaling pathway with the pleiotropic PPARgamma coactivator (PGC) (AID 1224821; calls by dose curve)
Method in brief: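 PGC/ERR reporter cell line, plated 6 h before compound addition, then exposed 18 h at 37 °C. Luciferase activity read by luminescence 30 min after One-Glo addition; decrease indicates antagonism.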

[20] = qHTS assay to identify small molecule agonists of the estrogen related receptor signaling pathway with the pleiotropic PPARgamma coactivator (PGC) (AID 1224823)
Method in brief: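 PGC/ERR reporter cells seeded 6 h, then exposed to compounds (23 nL in DMSO) for 18 h at 37 C. One-Glo luciferase luminescence read after 30 min at room temperature.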

Measured: Potency

C=C(C#N)CCC#N
inactive: [1] | [2] | [3] | [4] | [5] | [6] | [7] | [8] | [9] | [10] | [11] | [12]

CC(C)(Cl)[N+](=O)[O-]
inactive: [1] | [2] | [3] | [13] | [7] | [8] | [14] | [9] | [10] | [11] | [12]

CCC(COC(=O)c1cc(OC)c(OC)c(OC)c1)(c1ccccc1)N(C)C (stereo unspecified)
inactive: [1] | [3] | [4] | [5] | [15] | [6] | [7] | [9]

CCOP(=O)(OCC)SCCSCC
inactive: [1] | [2] | [3] | [4] | [5] | [6] | [7] | [8] | [9] | [10] | [11] | [12]

BrCC(Br)C1CCC(Br)C(Br)C1 (stereo unspecified)
inactive: [3] | [13] | [15] | [7] | [9] | [10] | [12]

O=C(NC(=O)c1c(F)cccc1F)Nc1ccc(OC(F)(F)C(F)OC(F)(F)F)c(Cl)c1 (stereo unspecified)
inactive: [1] | [3] | [13] | [7] | [8] | [9] | [10]

C=CC(=O)OCC(C)C
inactive: [1] | [2] | [3] | [4] | [5] | [15] | [6] | [7] | [8] | [14] | [9] | [10]

O=C1c2ccccc2C(=O)C1C(=O)C(c1ccccc1)c1ccccc1
inactive: [2] | [3] | [13] | [15] | [7] | [8] | [9] | [10] | [11] | [12]

NC(=O)C(Cl)(Cl)Cl
inactive: [1] | [2] | [3] | [4] | [5] | [15] | [6] | [7] | [8] | [14] | [9] | [10] | [11] | [12]

Clc1cccc2ccccc12
inactive: [1] | [3] | [4] | [5] | [15] | [7] | [8] | [14] | [9] | [10]

Sc1ccccc1Cl
inactive: [1] | [2] | [3] | [13] | [7] | [8] | [14] | [9] | [10] | [11] | [12]

Oc1ccc(Cl)c(Cl)c1Cl
active: [6] 50.3 µM | [11] 63.4 µM
inactive: [2] | [3] | [4] | [5] | [7] | [8] | [14] | [9] | [10] | [12]

[CH3][Sn]([CH3])([Cl])[Cl]
active: [6] 4.93 µM and 6.86 µM | [11] 55.4 µM and 48.6 µM
inactive: [1] | [2] | [3] | [4] | [5] | [7] | [9] | [10]

O=C(O)C1(c2ccc3c(c2)OC[C@H](Cc2ccc(-c4ccccc4)cc2)[C@H]3O)CCCC1
inactive: [3] | [13] | [7] | [8] | [10] | [11] | [12]
active: [1] 49 µM | [2] 49 µM | [6] 54.5 µM

Cc1ccc(-c2c(Cl)nc(C#N)n2S(=O)(=O)N(C)C)cc1
inactive: [3] | [4] | [5] | [7] | [10] | [11]
active: [6] 21.7 µM | [12] 68.5 µM

S=C=NCc1ccccc1
active: [12] 69.3 µM
inactive: [2] | [3] | [13] | [6] | [7] | [9] | [10] | [11]

C#CCOC(C(=O)OCCN(C)C)(c1ccccc1)c1ccccc1
inactive: [1] | [2] | [3] | [4] | [5] | [15] | [6] | [7] | [8] | [9] | [10] | [11] | [12]

COCCOCCO
inactive: [2] | [3] | [13] | [10] | [12] | [16] | [17] | [18] | [19] | [20]

COC1=CC(=O)O[C@@H](CCc2ccccc2)C1
inactive: [1] | [2] | [3] | [4] | [5] | [15] | [6] | [7] | [8] | [10] | [11] | [12]

CCOP(O)OCC
inactive: [1] | [2] | [3] | [4] | [5] | [15] | [7] | [8] | [9] | [10] | [11] | [12]

CCN(C)N=O
inactive: [1] | [3] | [13] | [15] | [7] | [9] | [10] | [11] | [12]

C/C(=C\c1ccccc1)[N+](=O)[O-]
inactive: [3] | [7] | [9] | [10]
active: [1] 24.5 µM | [13] 54.9 µM | [6] 19.3 µM | [11] 30.6 µM

CCOP(=S)(OCC)SCn1nnc2ccccc2c1=O
active: [1] 54.9 µM | [2] 49 µM
inactive: [3] | [4] | [5] | [15] | [7] | [8] | [9] | [10] | [11] | [12]

CCCCC(CC)COP(=O)(Oc1ccccc1)Oc1ccccc1 (stereo unspecified)
inactive: [2] | [3] | [5] | [15] | [6] | [7] | [10] | [11] | [12]

O=[N+]([O-])C(Br)(CO)CO
inactive: [3] | [4] | [7]

Clc1ccc(C(OCCN2CCCCC2)c2ccccc2)cc1 (stereo unspecified)
inactive: [2] | [3] | [5] | [7] | [10]

CC(=O)NC1CCSC1=O (stereo unspecified)
inactive: [1] | [2] | [3] | [5] | [15] | [7] | [8] | [14] | [9] | [10] | [11] | [12]

CCCCCCC#N
inactive: [1] | [2] | [3] | [5] | [15] | [6] | [7] | [8] | [9] | [10] | [11] | [12]

O=C(Nc1ccccc1)Nc1cnns1
inactive: [1] | [2] | [3] | [15] | [6] | [7] | [8] | [9] | [10] | [11] | [12]
